Compound activity from PubChem.
Shown are actives, neighbours in structure and some others; about 12% of the full set was active somewhere.
AmpC no deterg: inhibitors of E. coli AmpC beta-lactamase without detergent. P00811. Potency, µM (doses to about 57.1 µM), for the others: at the top dose activity change, negative = inhibition, usual class: inhibitors. 330,000 compounds, 0.52% hits. AID 485341. AmpC nitrocefin hydrolysis, absorbance 480 nm, 0.0001% Triton;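 also: plate controls were no compound for no effect and no enzyme for full effect; nearly all actives have a fitted effect of over 20% in size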
Target sequence (P00811 whole entry, looked up): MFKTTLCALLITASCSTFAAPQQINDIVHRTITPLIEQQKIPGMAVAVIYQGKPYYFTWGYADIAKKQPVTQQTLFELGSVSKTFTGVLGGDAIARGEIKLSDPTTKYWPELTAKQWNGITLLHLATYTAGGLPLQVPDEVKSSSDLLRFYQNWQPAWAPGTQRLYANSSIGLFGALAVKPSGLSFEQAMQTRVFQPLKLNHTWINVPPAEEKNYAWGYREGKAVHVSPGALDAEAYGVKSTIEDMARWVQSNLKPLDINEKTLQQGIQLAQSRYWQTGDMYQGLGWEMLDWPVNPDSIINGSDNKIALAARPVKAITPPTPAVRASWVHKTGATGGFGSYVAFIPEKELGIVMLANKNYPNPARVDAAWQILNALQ
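AmpC (5.3 nM in the dispensed reagent) in 20 mM phosphate pH 7.0 with 0.01% (detergent screen) or 0.0001% Triton X-100 was preincubated with compounds for 15 min at room temperature. Nitrocefin was then added from an 800 uM solution, and hydrolysis was followed at 480 nm.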
Pf growth 96h: P. falciparum growth inhibition at 96 hours; P. falciparum luciferase reporter growth, 96 h; Potency, µM (series often up to 28.7 µM), for inactives: at the top dose activity change, negative = inhibition, most hits filed as inhibitors; 320,000 compounds, 6.9% hits; also: % is scaled to controls: 0 for no effect and ±100 for the full control effect
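Infected RBCs, 2% Hct / 0.05% parasitemia final; luciferase-reporter P. falciparum; cpd 96 h, 37 C, 5% CO2; luciferase detection reagent; luminescence.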
AmpC inh detg: blocks E. coli AmpC beta-lactamase in detergent assay | AID 485294 | 370,000 compounds, 0.041% hits | P00811 | Potency, µM (titrated, usually from 114 µM), without a hit: top-dose activity change, negative = inhibition, hits mostly inhibitors | AmpC hydrolysis of nitrocefin, absorbance 480 nm, 0.01% Triton;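 also: 0% = no-compound wells and -100% = no-enzyme wells; nearly all actives have a fitted effect of over 25% in size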
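AmpC (5.3 nM in the dispensed reagent) in 20 mM phosphate pH 7.0 with 0.01% (detergent screen) or 0.0001% Triton X-100 was preincubated with compounds for 15 min at room temperature. Nitrocefin was then added from an 800 uM solution, and hydrolysis was followed at 480 nm.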
SARS PLP yeast: blocks SARS-CoV papain-like protease in a yeast assay; Potency, µM (top dose mostly 32.9 µM), inactives show at the top dose activity, positive = growth rescue, actives largely listed as activators; AID 485353; 330,000 compounds, 0.19% hits; S. cerevisiae expressing SARS-CoV PLpro, growth rescue; calls by dose curve; also: 0% is about no effect; nearly all actives have a fitted effect of over 55% in size
Pf growth 48h: P. falciparum growth inhibition at 48 hours (one generation); P. falciparum luciferase growth in erythrocytes, 48 h; 310,000 compounds, 5.9% hits; Potency, µM (top dose mostly 28.7 µM), without a hit: at the highest dose activity change, negative = inhibition, usual class: inhibitors; also: % is scaled to controls: 0 for no effect and ±100 for the full control effect
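First compound was added to culture medium, then infected red cells at 0.1% parasitemia and 2% hematocrit (final). After incubation at 37 C under 5% CO2, luciferase detection reagent was dispensed and light output recorded.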
Sm TGR inh: blocks Schistosoma mansoni thioredoxin glutathione reductase; Potency, µM (series often up to 114 µM), for the others: top-dose activity change, negative = inhibition, actives largely listed as inhibitors; 360,000 compounds, 3% hits; purified TGR, DTNB reduction, TNB absorbance 405 nm; Q962Y6; also: % is scaled to controls: 0 for no effect and ±100 for the full control effect; nearly all actives have a fitted effect of over 60% in size
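TGR 20 nM + NADPH 100 uM (dispensed conc.), cpd preinc 15 min RT; start with NADPH (500 uM addition) then DTNB (15 mM addition). Kinetic TNB absorbance, 405 nm filter. Four-parameter Hill fit across titration.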
An asterisk follows results filed as active; ? = inconclusive; nt = no result given. Unless noted, calls follow the shape of the dose curve; as a rule, active = well fitted curve in the direction sought with a large enough effect; inconclusive = small, poorly fitted or top-dose-only effect, or another doubt; inactive = no such curve, though single readings can be large; an effect the other way counts as inactive or inconclusive. Potency is read from the fitted curve at half-maximal effect.

SMILES	AmpC no deterg	Pf growth 96h	AmpC inh detg	SARS PLP yeast	Pf growth 48h	Sm TGR inh
O=C1C2C3c4ccccc4C(c4ccccc43)C2C(=O)N1c1cccnc1 (centres undefined)	22%	-5%	3%	13%	4%	-1%
COc1cccc(C2C3=C(N=C4SCC(=O)N42)c2ccccc2CC3)c1OC (centres undefined)	-40%	186%	0%	27%	12µM*	-7%
O=c1[nH]c(=O)n(Cl)c(=O)n1Cl	nt	-5%	nt	nt	-3%	nt
O=C(CCCN1C(=O)/C(=C/c2ccc(F)cc2)SC1=S)NC1CCS(=O)(=O)C1 (centres undefined)	126%	10µM*	-1%	-1%	9.3µM*	3%
CCOc1ccc(N2C(=O)CC(Sc3nc(C)cc(C)n3)C2=O)cc1 (centres undefined)	2%	35%	?	-6%	10%	-7%
COc1ccc(-c2ccc(SCc3ccccn3)nn2)cc1OC	3%	2.6µM*	4%	-5%	3%	-1%
CN(CC(=O)Nc1cccc(F)c1)C(=O)c1ccccc1-n1cnnn1	-6%	9%	0%	10%	?	-8%
COc1ccc(-c2cc(C(=O)N/N=C(\C)c3ccco3)c3ccccc3n2)c(OC)c1	-1%	13µM*	-7%	-3%	9.3µM*	-10%
CN(C)c1cccc(NC2=CC(=[N+]3CCOCC3)CC(C)(C)C2)c1	0%	?	2%	8%	nt	-19%
Cc1cccc(NC(=S)/N=C(\N)Nc2nc(C)c3ccc(C)cc3n2)c1	-26%	?	1%	28%	13µM*	5%
COc1ccc(CNC(=O)c2cc(C3CC3)nc3c2cnn3C(C)C)cc1OC	93%	?	-10%	-2%	-11%	-2%
COc1ccc(CC(=O)NCC2CCCN(Cc3cccc(C(F)(F)F)c3)C2)cc1 (centres undefined)	44%	159%	?	-4%	0%	-15%
COc1ccc2[nH]cc(C=O)c2c1	-3%	190%	-12%	4%	14%	-20%
Cc1ccc(CNS(=O)(=O)c2ccc(CN3C(=O)c4cccnc4C3=O)cc2)o1	-10%	-4%	1%	3%	-8%	20µM*
CN(C(=O)COC(=O)CCc1c[nH]c2ccccc12)C(c1ccccc1)c1ccccc1	-22%	10µM*	8%	16%	12µM*	13%
COc1cccc(CNC(=O)c2cc(C3CC3)nc3c2cnn3C(C)C)c1	12%	3.3µM*	?	3%	4.7µM*	-1%
CCOc1ccc2nc(SCC(=O)Nc3cccc(S(=O)(=O)NC4=NCCCCC4)c3)[nH]c2c1	-34%	?	-6%	1%	12µM*	1%
COc1ccc2c(=O)c3c(=O)n(Cc4ccco4)c(-c4ccc(C)cc4)nc3oc2c1	0%	14%	-3%	-7%	?	32µM*
O=C(CN1CCC(NC(=O)c2ccccc2)CC1)NCc1ccccc1F	-16%	5.9µM*	1%	11%	?	-1%
CCOC(=O)C1CCN(C(=O)CCc2c(C)nc3ncnn3c2C)CC1	-17%	15µM*	-2%	-6%	nt	-15%
Cc1cc(C(=O)CCl)c(C)n1-c1cccc(S(=O)(=O)N2CCOCC2)c1	-13%	-113%	11%	?	-27%	3.5µM*
CCOc1ccccc1Nc1nnc(SCC(=O)Nc2ccc3[nH]c(=O)[nH]c3c2)s1	18µM*	?	-3%	2%	-22%	2%
CCN(CC)CCn1c(=S)[nH]c2ccc(Cl)cc2c1=O	0%	-1%	1%	10%	12µM*	0%
O=C(COc1ccccc1Cl)Nc1ccc(C(=O)O)cc1NC(=O)COc1ccccc1Cl	-17%	6.6µM*	-3%	3%	1%	4%
